From ChEMBL document CHEMBL3988442, “University of Dundee, Small-Polar-MMV Screening Library” (2021)

How the values were obtained:
[1] = target: T1, Aspartate--tRNA(Asp/Asn) ligase (Mycobacterium tuberculosis (strain ATCC 25618 / H37Rv)) (UniProt P9WFW3); assay: Assay for Asp RNA synthetase-1 from Mycobacterium tuberculosis; type: functional; design: scale not given: direction of the effect not stated beside the values; conditions: 30 µM; further: in the data most compounds retested in dose-response had high values
T1 sequence (whole entry): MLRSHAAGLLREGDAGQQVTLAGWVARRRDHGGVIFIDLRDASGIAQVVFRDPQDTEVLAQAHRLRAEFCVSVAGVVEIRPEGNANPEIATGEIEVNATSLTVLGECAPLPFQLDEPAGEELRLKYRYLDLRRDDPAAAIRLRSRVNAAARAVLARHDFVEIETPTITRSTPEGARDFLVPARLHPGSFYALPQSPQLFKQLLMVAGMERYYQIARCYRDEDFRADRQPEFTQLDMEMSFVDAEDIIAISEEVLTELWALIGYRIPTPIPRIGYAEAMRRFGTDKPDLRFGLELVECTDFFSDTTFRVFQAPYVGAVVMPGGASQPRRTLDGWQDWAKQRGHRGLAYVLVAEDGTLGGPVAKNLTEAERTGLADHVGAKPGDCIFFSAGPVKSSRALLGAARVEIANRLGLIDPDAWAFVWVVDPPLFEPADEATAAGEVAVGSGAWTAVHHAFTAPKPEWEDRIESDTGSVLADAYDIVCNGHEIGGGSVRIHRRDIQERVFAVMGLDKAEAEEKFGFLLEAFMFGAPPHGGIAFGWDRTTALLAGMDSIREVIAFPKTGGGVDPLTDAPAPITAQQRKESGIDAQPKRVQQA

[2] = target: Shiga toxin 2 (Escherichia coli O157:H7) (UniProt P09385+P09386); assay: E. coli 0.157:H7 Shiga Toxin SOP - stx2 screening assay; type: functional; design: scale not given: direction of the effect not stated beside the values; conditions: 30 µM

Structure (SMILES)	Percent Effect [1]	Percent Effect [2]
COCCN(Cc1ccc(F)cc1Cl)C(=O)c1cccc[n+]1[O-]	-4.34%	0.846%
Cc1nc(COC[C@@H]2CCC[C@@]23CNCCO3)cs1	19.4%	-7.74%
COc1ccc(C[C@H]2CN(C(=O)c3ccncc3)CC[C@@H]2OC)cc1	1.64%	-22.2%
CCC1CN(CCC(=O)N(C)C)CCN1CCOC (stereo not given)	2.89%	22.5%
Cc1noc(C)c1CC(=O)OCC(=O)N1CCc2sccc2C1	6.42%	-7.79%
Cc1ccc2c(n1)N(C)CCN(C(=O)C1CC1)C2	9.78%	-13.9%
O=C1CCC(C(=O)NCc2nncn2-c2ccccc2)CN1 (stereo not given)	3.33%	4.47%
O=C(NCCc1ccccc1)C1CCCN(c2ccc3nncn3n2)C1 (stereo not given)	-2.08%	-7.24%
COc1cccc([C@@H]2CN(C(=O)c3ccc(C)cc3O)C[C@H]2C(=O)O)c1	1.74%	-5.94%
CCC(=O)N1CCN(C(=O)CCn2cccn2)CC1	-2.56%	-8.34%
CCc1n[nH]c(C2CN(C(=O)c3cnc[nH]3)CCO2)n1 (stereo not given)	-1.76%	27.7%
CC(C)Cc1noc(CN2CCN(C(=O)c3ccco3)CC2)n1	-0.114%	-20%
CC(C(=O)NCc1ccnc(N2CCN(C)CC2)c1)n1cccn1 (stereo not given)	-3.86%	6%
COc1ncccc1CNC(=O)NCCNC(=O)c1ccco1	-10.1%	-25%
COc1c(CNC2CCN(c3ncccn3)CC2)c(C(C)C)nn1C	-2.81%	30.1%
CC(C)(C)OC(=O)CNC(=O)CCc1nnc(-c2ccsc2)o1	8.92%	-21.2%
O=C(Nc1cnn(CCN2CCOCC2)c1)c1cc(F)ccc1F	0.211%	21.3%
O=C(NCCN1CCNCC1)c1nc2ccccc2c(=O)[nH]1	2.9%	-55.8%
O=C(Cc1ccc2c(c1)OCCO2)NC1CCN(CC(F)F)CC1	-1.24%	11%
COCCCNC(=O)CN(C)C(=O)c1cc(C)ccc1O	0.583%	14.3%
COc1ccc(NC(C)C(=O)N2CCN(Cc3ccccc3)CC2)cn1 (stereo not given)	3.97%	-11.8%
Cc1cnn(CC(C)NCc2ccc(-n3cccn3)cc2)c1 (stereo not given)	-3.68%	-40%
COCCn1nc(C(=O)N(C)Cc2cnn(C)c2)ccc1=O	-3.74%	9.25%
O=C(COCc1nc(-c2ccncc2)no1)N1CCCC1	15.3%	-21.3%
CN1CCN(Cc2nc3ccccc3[nH]2)[C@H]2CS(=O)(=O)C[C@H]21	8.03%	-6.1%
